Experimental data taken from PubChem BioAssay (Tox21).
Inconclusive results are not listed. Calls of active or inactive are those of the source. Unless noted, the call rests on the fitted dose curve; in most records, active means well fitted curve in the direction sought with a large enough effect in the repeat runs; inconclusive means weak or mixed curves; inactive means no such curve, though single readings can be large; an effect the other way counts as inactive or inconclusive.

Experiments:
[1] = qHTS assay for small molecules that induce genotoxicity in human embryonic kidney cells expressing luciferase-tagged ATAD5 (AID 651632); conditions: HEK293T ATAD5-luciferase induction, 16 h; series mostly up to 83.3 µM; further: nearly all actives have a fitted effect of over 15% in size
Procedure, shortened: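 A rise in luciferase signal from ATAD5-tagged HEK293T cells marks genetic stress. Cells were exposed to compounds for 16 hr at 37C, 5% CO2, then luciferase was quantified after a 30 min room-temperature incubation with Amplite.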

[2] = qHTS assay for small molecule agonists of the p53 signaling pathway - cell viability (AID 651633; calls by dose curve;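 further: p53RE-bla HCT reporter cells with a stable beta-lactamase p53 reporter; nearly all actives have a fitted effect of over 30% in size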); conditions: p53RE-bla HCT-116 viability, ATP luminescence, 16 h; series mostly up to 83.3 µM
Procedure, shortened: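 p53RE-bla cells, seeded at 4,000 per well and rested 5 h at 37 C/5% CO2, received compounds in DMSO for 16 h at 37 C. CellTiter-Glo was then added, and luminescence was read after 30 min at room temperature to gauge cytotoxicity.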

[3] = qHTS assay for small molecules that induce genotoxicity in human embryonic kidney cells expressing luciferase-tagged ATAD5 - cell viability (AID 651634; calls by dose curve; further: nearly all actives have a fitted effect of over 25% in size; further: potency means the concentration at half of the fitted maximal effect); conditions: HEK293T ATAD5-luc cells viability, CellTiter-Fluor, 15.5 h; series mostly up to 83.3 µM
Procedure, shortened: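 Cytotoxicity counter-readout: after 15.5 hr compound treatment at 37C, live-cell protease activity in ATAD5-luciferase HEK293T cells measured by CellTiter-Fluor fluorescence, 30 min development at 37C.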

[4] = qHTS assay for small molecule disruptors of the mitochondrial membrane potential - cell viability (AID 720634; calls by dose curve;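 further: human HepG2 liver cancer cells; nearly all actives have a fitted effect of over 20% in size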); conditions: HepG2 viability, ATP luminescence (CellTiter-Glo), 1 h; series mostly up to 83.2 µM
Procedure, shortened: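 Cytotoxicity was quantified from ATP content by CellTiter-Glo luminescence in the same wells as the MMP dye read-out. HepG2 (2,000 cells/well) were plated overnight and exposed to compounds for 1 hr at 37 C.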

[5] = qHTS assay to test for compound auto fluorescence at 590 nm (red) in HepG2 cells (AID 720674); conditions: HepG2 autofluorescence, red 540/590 nm, 1 h; series mostly up to 91.3 µM
Procedure, shortened: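 Compound auto-fluorescence is scored relative to Rose Bengal sodium, measured at 540/590 nm in live HepG2 cultures after 1 hr compound contact (37 C, 5% CO2).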

[6] = qHTS assay to test for compound auto fluorescence at 535 nm (green) in HepG2 cells (AID 720675); conditions: green autofluorescence 485/535 nm, 1 h; series mostly up to 91.3 µM
[7] = qHTS assay to test for compound auto fluorescence at 460 nm (blue) in HEK293 cells (AID 720678); conditions: blue autofluorescence 405/460 nm; series mostly up to 91.3 µM
Procedure, shortened: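 Intrinsic compound fluorescence is recorded in live HEK293 cultures after overnight incubation at 37C, 5% CO2, using excitation 405 nm and emission 460 nm. Values are referenced to triamterene.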

[8] = qHTS assay to test for compound auto fluorescence at 590 nm (red) in HEK293 cells (AID 720679); conditions: red autofluorescence 540/590 nm; series mostly up to 91.3 µM
Procedure, shortened: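 Red autofluorescence, HEK293 cells: 2,000 cells/well; attach 4-5 hr 37C; add 23 nL cpd or DMSO; incubate o/n 37C 5% CO2; read Ex540/Em590; Rose Bengal sodium reference.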

[9] = qHTS assay to test for compound auto fluorescence at 535 nm (green) in HEK293 cells (AID 720680); conditions: green autofluorescence 485/535 nm; series mostly up to 91.3 µM
[10] = qHTS assay to test for compound auto fluorescence at 460 nm (blue) in HEK293 cell free culture (AID 720681); conditions: cell-free medium, autofluorescence 405/460 nm (blue); series mostly up to 91.3 µM
Procedure, shortened: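 Test compounds were pinned into cell-free culture medium (DMEM with 10% FBS) and fluorescence was read directly at Ex/Em 405/460 nm. Signals were expressed as fluorescence equivalents of triamterene, with DMSO vehicle as control.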

[11] = qHTS assay to test for compound auto fluorescence at 535 nm (green) in HEK293 cell free culture (AID 720682); conditions: cell-free medium, green autofluorescence 485/535 nm, active compounds read high; series mostly up to 91.3 µM
Procedure, shortened: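 Steps: dispense DMEM/10% FBS into empty wells; pin in compound or DMSO; measure fluorescence at 485/535 nm. Values are fluorescein equivalents.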

[12] = qHTS assay to test for compound auto fluorescence at 590 nm (red) in HEK293 cell free culture (AID 720683); conditions: cell-free medium autofluorescence, Ex540/Em590 red; series mostly up to 91.3 µM
Procedure, shortened: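 Tox21 10K library compounds were pinned into cell-free DMEM with 10% FBS and fluorescence was read at excitation 540 nm. Activity is expressed as Rose Bengal sodium equivalency.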

[13] = qHTS assay to test for compound auto fluorescence at 590 nm (red) in HepG2 cell free culture (AID 720684); conditions: cell-free medium autofluorescence, red 540/590 nm; series mostly up to 91.3 µM
Procedure, shortened: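 Readout: intrinsic compound fluorescence at 590 nm emission after 540 nm excitation, scaled to Rose Bengal sodium. Matrix was cell-free MEM with 10% FBS; DMSO vehicle wells served as control.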

[14] = qHTS assay to test for compound auto fluorescence at 460 nm (blue) in HepG2 cells (AID 720687); conditions: autofluorescence 405/460 nm, 1 h; series mostly up to 91.3 µM
Procedure, shortened: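 Cells (2,000/well in MEM with 10% FBS) attached overnight at 37 C, then were exposed to compound or DMSO for 1 hr at 37 C, 5% CO2. Fluorescence read at Ex/Em 405/460 nm, expressed as triamterene-equivalent signal.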

[15] = qHTS assay for small molecule disruptors of the mitochondrial membrane potential (AID 720635); conditions: HepG2 mitochondrial membrane potential, Mito-MPS dye ratio; series mostly up to 83.2 µM; further: potency means the concentration at half of the fitted maximal effect
Procedure, shortened: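 HepG2 cells (2,000/well) attached overnight at 37C, then took compound for 1 hr at 37C, 5% CO2. Mito-MPS dye was added for 30 min; fluorescence was read at 490/535 nm (monomers) and 540/590 nm (aggregates).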

[16] = qHTS assay to test for compound auto fluorescence at 460 nm (blue) in HepG2 cell free culture (AID 720685); conditions: Cell-free culture medium, blue autofluorescence 405/460 nm; series mostly up to 91.3 µM
Procedure, shortened: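 Cell-free plates of MEM plus 10% FBS received 23 nL compound or DMSO vehicle; blue-channel (405/460 nm) intensity scored against triamterene as reference fluorophore.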

[17] = qHTS assay to test for compound auto fluorescence at 535 nm (green) in HepG2 cell free culture (AID 720686); conditions: Cell-free medium, green autofluorescence 485/535 nm; series mostly up to 91.3 µM
[18] = molecular target: Glucocorticoid receptor (Homo sapiens) (UniProt P04150); assay: qHTS assay to identify small molecule agonists of the glucocorticoid receptor (GR) signaling pathway (AID 720691; active means well fitted activation curve with a large enough effect in the signal ratio in the repeat runs, not every such curve was filed as active; the % refers to the signal ratio); conditions: GR-bla HeLa, beta-lactamase reporter ratio, 18 h; series mostly up to 62.4 µM
Sequence of Glucocorticoid receptor (Homo sapiens) (P04150 whole entry, looked up): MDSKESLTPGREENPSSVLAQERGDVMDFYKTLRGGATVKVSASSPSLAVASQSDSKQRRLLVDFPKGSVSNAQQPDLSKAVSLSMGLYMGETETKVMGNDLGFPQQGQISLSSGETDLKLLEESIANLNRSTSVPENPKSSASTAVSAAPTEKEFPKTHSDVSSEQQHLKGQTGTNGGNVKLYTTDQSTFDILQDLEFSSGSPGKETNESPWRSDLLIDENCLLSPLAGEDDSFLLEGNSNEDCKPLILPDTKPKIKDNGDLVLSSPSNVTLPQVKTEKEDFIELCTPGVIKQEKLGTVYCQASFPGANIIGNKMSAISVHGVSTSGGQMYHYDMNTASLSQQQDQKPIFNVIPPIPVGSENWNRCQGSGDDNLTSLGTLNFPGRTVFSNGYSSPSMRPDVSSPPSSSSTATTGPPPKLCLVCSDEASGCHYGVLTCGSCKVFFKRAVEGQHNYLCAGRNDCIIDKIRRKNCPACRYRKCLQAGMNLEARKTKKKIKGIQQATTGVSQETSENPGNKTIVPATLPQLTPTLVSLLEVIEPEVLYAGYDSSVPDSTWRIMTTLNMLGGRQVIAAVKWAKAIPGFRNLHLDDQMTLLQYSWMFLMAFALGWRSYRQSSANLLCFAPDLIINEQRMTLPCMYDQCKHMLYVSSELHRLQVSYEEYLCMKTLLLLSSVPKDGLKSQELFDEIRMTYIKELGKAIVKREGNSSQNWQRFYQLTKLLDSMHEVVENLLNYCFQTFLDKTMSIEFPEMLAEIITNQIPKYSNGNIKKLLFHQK
Procedure, shortened: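 Agonist-mode qHTS in HeLa cells stably expressing a glucocorticoid-response-element beta-lactamase reporter. Fluorescence intensity read with FRET substrate (2 h, room temperature) after 18 h compound treatment at 37 C.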

[19] = molecular target: Glucocorticoid receptor (Homo sapiens) (UniProt P04150); assay: qHTS assay to identify small molecule antagonists of the glucocorticoid receptor (GR) signaling pathway (AID 720692; active means well fitted inhibition curve with a large enough effect in the signal ratio in the repeat runs, not every such curve was filed as active; the % refers to the signal ratio); conditions: GR-bla HeLa, beta-lactamase FRET ratio, dexamethasone-stimulated, 18 h; series mostly up to 58.5 µM
Procedure, shortened: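 Inhibition of dexamethasone-driven (5 nM final) beta-lactamase expression was measured in GRE-reporter HeLa cells over 18 h at 37C. Fluorescence was read after 2 h with the B/G FRET substrate at room temperature.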
On the % scale 0 is the no-effect control and ±100 the full control effect.

CCCCOC(=O)/C=C\C(=O)OCCCC
inactive: Potency [1] | Potency [2] | Potency [3] | Potency [4] | outcome [5] | outcome [6] | Potency [7] | outcome [8] | outcome [9] | Potency [10] | outcome [11] | outcome [12] | outcome [13] | Potency [14]

COc1cc(C(C)(C)C)c(O)c(C(C)(C)C)c1
active: Potency [15] 27.3 µM
inactive: Potency [1] | Potency [2] | Potency [4] | outcome [5] | outcome [6] | outcome [8] | outcome [9] | Potency [10] | outcome [12] | outcome [13] | Potency [16] | outcome [17] | Potency [14] | Potency [18]

C=C(C)C(=O)OCCN(C)C
inactive: Potency [1] | Potency [2] | Potency [3] | outcome [5] | Potency [7] | outcome [8] | outcome [9] | Potency [10] | outcome [11] | outcome [12] | outcome [13] | Potency [16] | outcome [17] | Potency [14]

N[C@H]1C(O)O[C@H](CO)[C@H](O)[C@@H]1O (stereo partly specified)
inactive: Potency [1] | Potency [2] | Potency [4] | outcome [5] | outcome [6] | Potency [7] | outcome [8] | outcome [9] | Potency [10] | outcome [11] | outcome [12] | outcome [13] | Potency [16] | outcome [17] | Potency [14]

COC(=O)C(C)=O
inactive: Potency [1] | Potency [2] | Potency [3] | Potency [4] | outcome [5] | outcome [8] | outcome [9] | Potency [10] | outcome [11] | outcome [12] | outcome [13] | Potency [16] | outcome [17] | Potency [14] | Potency [18] | Potency [19]

CCOC(=O)C1=C(C)NC(C)=C(C(=O)OC)C1c1cccc([N+](=O)[O-])c1 (stereo unspecified)
active: Potency [15] 26.6 µM
inactive: Potency [1] | Potency [2] | outcome [5] | outcome [6] | Potency [7] | outcome [8] | outcome [9] | Potency [10] | outcome [11] | outcome [12] | outcome [13] | Potency [16] | outcome [17] | Potency [14]

CC(C(=O)O)c1ccc(-c2ccccc2)c(F)c1 (stereo unspecified)
inactive: Potency [1] | Potency [2] | Potency [3] | Potency [4] | outcome [5] | outcome [6] | Potency [7] | outcome [8] | outcome [9] | Potency [10] | outcome [11] | outcome [12] | outcome [13] | Potency [16] | outcome [17] | Potency [14] | Potency [18] | Potency [19]

CCCCOc1ccc(CC(=O)NO)cc1
active: Potency [3] 9.02 µM
inactive: Potency [1] | Potency [2] | Potency [4] | fluorescence, relative to Rose Bengal [5] 0.376% [at 18.6 µM] | fluorescence, % of fluorescein control [6] 0.007% [at 18.6 µM] | fluorescence, % of triamterene [7] -0.0396% [at 18.6 µM] | fluorescence, % of fluorescent control [8] 0.184% [at 18.6 µM] | fluorescence, % of fluorescein [9] 0.0125% [at 18.6 µM] | fluorescence, % of fluorescent control [10] -0.0158% [at 18.6 µM] | activity change [11] 0.0033% [at 18.6 µM] | fluorescence, % of fluorescent control [12] -0.0389% [at 18.6 µM] | fluorescence, % of Rose Bengal [13] -0.259% [at 18.6 µM] | fluorescence, % of fluorescein control [17] -0.0407% [at 18.6 µM] | fluorescence, % of fluorescent control [14] -0.124% [at 18.6 µM] | Potency [18] | Potency [19]

O=C(Cl)c1c(Cl)cccc1Cl
inactive: Potency [1] | Potency [2] | Potency [15] | outcome [5] | outcome [6] | Potency [7] | outcome [8] | outcome [9] | Potency [10] | outcome [11] | outcome [12] | outcome [13] | Potency [16] | Potency [14] | Potency [18]

CCCCCC/C=C/C=O
inactive: Potency [1] | Potency [2] | Potency [3] | outcome [5] | outcome [6] | Potency [7] | outcome [8] | outcome [9] | Potency [10] | outcome [11] | outcome [12] | outcome [13] | Potency [16] | outcome [17] | Potency [14] | Potency [18]

O=C(CCN1CCN2CCCC2C1)N1c2ccccc2Sc2ccc(Cl)cc21 (stereo unspecified)
inactive: Potency [1] | Potency [2] | Potency [3] | Potency [4] | outcome [5] | outcome [6] | outcome [8] | outcome [9] | Potency [10] | outcome [12] | outcome [13] | Potency [16] | outcome [17] | Potency [14] | Potency [18]

CCOC(=O)C1=NN(c2ccccc2)C(=O)C1
inactive: Potency [1] | Potency [2] | Potency [3] | Potency [4] | outcome [5] | Potency [7] | outcome [8] | outcome [9] | Potency [10] | outcome [12] | outcome [13] | Potency [16] | outcome [17] | Potency [14] | Potency [18]

CN1CCC(=C2c3ccccc3C=Cc3ccccc32)CC1
inactive: Potency [1] | Potency [2] | Potency [3] | outcome [5] | outcome [6] | Potency [7] | outcome [8] | outcome [9] | Potency [10] | outcome [11] | outcome [12] | outcome [13] | Potency [16] | outcome [17] | Potency [14] | Potency [18]

Cc1cc(C)c(S(=O)(=O)O)cc1N=Nc1cc(S(=O)(=O)O)c2ccccc2c1O
active: Potency [3] 48.6 µM
inactive: Potency [1] | Potency [2] | outcome [5] | outcome [6] | Potency [7] | outcome [8] | outcome [9] | Potency [10] | outcome [12] | outcome [13] | outcome [17] | Potency [14]

C=CC(=O)OCCOC(=O)CCC(=O)O
inactive: Potency [1] | Potency [2] | Potency [3] | Potency [4] | outcome [5] | outcome [6] | Potency [7] | outcome [8] | outcome [9] | Potency [10] | outcome [11] | outcome [12] | outcome [13] | Potency [16] | outcome [17] | Potency [14] | Potency [19]

O=C(O)C(c1ccc(Cl)cc1)c1ccc(Cl)cc1
inactive: Potency [1] | Potency [2] | Potency [3] | Potency [4] | outcome [5] | outcome [6] | Potency [7] | outcome [8] | outcome [9] | Potency [10] | outcome [11] | outcome [12] | outcome [13] | outcome [17] | Potency [14]
